Most compounds without a hit are left out; they make up all but 21% or so of the library.
Pf growth 48h: inhibits P. falciparum growth in the first generation, 48 h. P. falciparum luciferase growth in erythrocytes, 48 h. Potency, µM (top dose mostly 28.7 µM), without a hit: top-dose activity change, negative = inhibition, actives largely listed as inhibitors. 5.9% of 310,000 active; note: potency is the fitted concentration of half-maximal effect; % is set by controls: 0 for no effect and ±100 for the full control effect
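Luminescence readout; reporter = integrated firefly luciferase in P. falciparum. RBC culture at 2% hematocrit, 0.1% parasitemia final, 37 C/5% CO2; decreased signal taken as growth inhibition.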
Shiga inhibitor: Shiga toxin inhibition; Vero cells, Shiga toxin protein synthesis inhibition reporter; inhibition, % at 38.7 µM; 9.2% of 290,000 active; AID 2315; in the data active = inhibition mostly above about 28%, no sharp cut-off; inactive = mostly below about 43%; note: 0% is about no effect
CHX counter: counter-screen for Shiga toxin inhibitors: cycloheximide protein synthesis inhibition. cell reporter, cycloheximide protein synthesis inhibition counterscreen. 12% of 300,000 active. max response, %; in the data active = max response mostly above about 13%, no sharp cut-off; inactive = mostly below about 14%; note: read at 38.3 µM for the half of the compounds with a filed dose; 0% is about no effect
Sm TGR inh: S. mansoni TGR enzyme inhibition | Q962Y6 | purified TGR, DTNB reduction, TNB absorbance 405 nm | Potency, µM (doses to about 114 µM), inactives show at the highest dose activity change, negative = inhibition, hits mostly inhibitors | 3% of 360,000 active; note: potency is the fitted concentration of half-maximal effect; % is set by controls: 0 for no effect and ±100 for the full control effect; nearly all actives have a fitted effect of over 60% in size
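First, TGR (20 nM dispensed) and NADPH were mixed with compound. Second, a 15 min room-temperature incubation followed. Third, further NADPH and then DTNB were added to start the reaction. Finally, TNB absorbance was monitored kinetically.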
NS1 inh: inhibitors of influenza NS1 protein function. 0.4% of 270,000 active. Potency, µM (doses to about 46.1 µM), inactives show at the highest dose activity, positive = more growth; calls by dose curve; note: potency is the fitted concentration of half-maximal effect; actives are rising curves; nearly all actives have a fitted effect of over 50% in size
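Recovery from NS1-induced slow growth read by OD600 in budding yeast switched to galactose assay medium (pH 6.0, -URA) at 1:100 dilution. Compound 23 nl per well; the matching strain lacking NS1 serves as control.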
Pf growth 96h: P. falciparum growth inhibition at 96 hour, primary screen for plastid delayed-death inhibitors; Potency, µM (titrated, usually from 28.7 µM), for the others: at the highest dose activity change, negative = inhibition, actives largely listed as inhibitors; P. falciparum luciferase reporter growth, 96 h; 6.9% of 320,000 active; note: potency is the fitted concentration of half-maximal effect; % is set by controls: 0 for no effect and ±100 for the full control effect
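Erythrocytes infected with luciferase-expressing P. falciparum were dispensed at 2% hematocrit and 0.05% parasitemia (final), then incubated with compounds 96 hours at 37 C in 5% CO2. Luminescence after detection reagent addition reported growth.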
Numbers without * were called inactive; u = inconclusive; x = no result shown; [ ] = another dose, or the depositor's remark. Unless noted, calls come from the whole dose curve; as a rule, active = well fitted curve in the direction sought with a large enough effect; inconclusive = small, poorly fitted or top-dose-only effect, or another doubt; inactive = no such curve, though single readings can be large; an effect the other way counts as inactive or inconclusive.

SMILES	Pf growth 48h	Shiga inhibitor	CHX counter	Sm TGR inh	NS1 inh	Pf growth 96h
Cc1ccc(C(=O)NCCCNC(=O)c2ccccc2F)cn1	3%	-5	-2	5%	-12%	2.9µM*
CCOCC(=O)Nc1nc2ccccc2s1	433%	125*	48*	35µM*	1%	15µM*
Nc1ccn(CC(=O)NCc2ccc3[nH]ccc3c2)c(=O)n1	41%	x	x	-13%	x	27%
CC(C)C1=C[C@@]23CC[C@@H]4[C@](C)(CCC[C@@]4(C)C(=O)O)[C@@H]2C[C@@H]1[C@@H](C(=O)O)[C@@H]3C(=O)O	x	x	x	x	-6%	x
COC(=O)c1c(SCc2ccc(C#N)cc2)nc(=O)[nH]c1C	0%	-14	-2	-5%	-6%	14%
Cc1cccc(NC(=O)CSc2ccc(-c3ccco3)nn2)c1	18%	17	20*	20µM*	-3%	26%
O=C(Cc1ccc2c(c1)OCCO2)c1c(O)cc(O)cc1O	40%	57*	32*	0%	13%	-1%
O=C(CC(=O)NCc1cccnc1)NCc1cccnc1	8%	-12	-5	-2%	3%	10µM*
Cc1ccc2cc(CN(C(=O)c3cccnc3)C(C)C)c(=O)[nH]c2c1	12µM*	-13	-1	7%	-6%	u
CCOC(=O)N1CCN(C(=O)CSc2nnc(-c3cccc(OC)c3)o2)CC1	9.3µM*	27	-3	-5%	-5%	x
COc1ccc2nc(C)cc(Nc3ccc(N4CCN(C)CC4)cc3)c2c1	0%[0.00184 µM]	14	-3	9%	7%	u
O=c1cc(NCCO)c2ccccc2o1	x	-2	-3	0%	u	34%
CC(=O)Nc1nc(-c2ccc3c(c2)CCN3S(C)(=O)=O)cs1	-23%	67*	18*	x	5%	27%
O=C(Nc1nccc(-c2cccs2)n1)c1ccccc1Cl	34%	53*	32*	0%	-3%	20%
CN1CCN(S(=O)(=O)c2cccc(C(=O)Nc3sc4c(c3-c3nc5ccccc5[nH]3)CCCC4)c2)CC1	2.9µM*	27	16	-8%	u	3.3µM*
COc1cccc(-n2c(=O)c3sc4ccccc4c3n(CC(=O)Nc3ccc(F)cc3F)c2=O)c1	x	x	x	-21%	x	x
CCCCn1c(=NC(=O)c2cccnc2)c(C#N)cc2c(=O)n3cccc(C)c3nc21	x	-9	-1	-19%	1%	u
Cc1c(C)c2ccc(OCC(=O)N(C)C3CCS(=O)(=O)C3)c(C)c2oc1=O (centres undefined)	u	-7	-2	-20%	-11%	u
O=C(CCCCC(=O)NCc1cccs1)NCc1cccs1	7%	-1	-1	3%	4%	u
COC(=O)c1ccc(Cl)cc1NC(=O)/C=C/c1ccc(C)o1	-1%	-4	-3	20µM*	10%	0%
CC(C)(C)CC(=O)O/N=C(\N)c1ccncc1	-22%	27	3	5%	-2%	u
CC(C)C(=O)NNc1ccc(C(F)(F)F)cn1	u	-4	6	-7%	0%	20%
COc1ccc(/C=C/C(=O)Nc2cccc(S(=O)(=O)NC3=NCCCCC3)c2)cc1	56%	74*	26*	-33%	9%	90%
COCc1nc2ccccc2n1Cc1ccccc1	30%	17	20*	-23%	-13%	u
c1ccc(CN2CCC(Nc3nc(-c4ccccc4)nc4ccccc34)CC2)cc1	8.3µM*	-13	-3	1%	-125%	x
COc1ccc(CN=C2Nc3ccccc3CS2)cc1	107%	60	30*	23%	-9%	353%
CCOc1ccc(/C=C/C(=O)C(C(N)=O)=C2SCCS2)cc1	-77%	57*	34*	6%	-6%	u
CC(C)c1nnc(NC(=O)c2cccc(-n3cnnn3)c2)s1	17%	-5	-3	11%	14%	55%
CCN(CC)c1ccc(/C=C2\CCC(/C=N/NC(=O)c3ccc(=O)n(C)c3)=C2N2CCOCC2)cc1	-3%	-1	-3	-20%	2%	-3%
CCN(CC)C(=O)c1cn(C)c2ccc(S(=O)(=O)N(CC)CC)cc2c1=O	-12%	4	-1	4%	-3%	32%
